# Reference: PubChem BioAssay (EPA / NIEHS)
# Inconclusive results are not listed. The source made the active and inactive calls. How the source made its calls, unless noted: active means hit-call score of the fitted dose curve at least 0.9, where 1 is the maximum; inactive means score below 0.9.
# Key:
# [1] = target: Paired box protein Pax-6 (Homo sapiens) (UniProt P26367); assay: ATG_Pax6_CIS: Attagene CIS-FACTORIAL HepG2 Assay for human Paired Box 6 (PAX6) (AID 2282956); settings: HepG2 CIS-FACTORIAL PAX6 reporter transcription, RNA readout; actives raise or lower the signal
# Procedure, shortened: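 Multiplexed cis-reporter HepG2 system; 24 h treatment; reporter mRNA read by RT-PCR/CE fluorescence; bidirectional fit vs DMSO.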
# [2] = ATG_PXRE_CIS: Attagene CIS-FACTORIAL HepG2 Assay for human Pregnane X Receptor Element (PXRE) (AID 2282957); settings: HepG2 Attagene CIS-FACTORIAL PXRE reporter, mRNA; actives raise or lower the signal
# Procedure, shortened: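 HepG2 cells transiently transfected with cis-regulated multiple reporter transcription units; endogenous factor activity measured as reporter mRNA 24 h after dosing. RT-PCR, fluorescent primer extension, HpaI digestion, capillary electrophoresis; bidirectional fit versus DMSO baseline.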
# [3] = ATG_PPRE_CIS: Attagene CIS-FACTORIAL HepG2 Assay for human Peroxisome Proliferator-activated Response Element (PPRE) (AID 2282958); settings: HepG2 PPRE cis-element reporter, Attagene transcription factor profiling; actives raise or lower the signal
# Procedure, shortened: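 Transcript-level reporter induction in transfected HepG2 cells after 24 h chemical exposure, quantified by fluorescence from RT-PCR products separated by capillary electrophoresis.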
# [4] = ATG_RORE_CIS: Attagene CIS-FACTORIAL HepG2 Assay for human RAR-related Orphan Receptor Element (RORE) (AID 2282959); settings: HepG2 Attagene cis-factorial RORE reporter, mRNA; actives raise or lower the signal
# Procedure, shortened: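 Multiplexed reporter assay measuring mRNA induction from a cis promoter element in transiently transfected HepG2 cells after 24 h treatment. Detection via RT-PCR and capillary electrophoresis fluorescence; DMSO serves as baseline.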
# [5] = ATG_Sox_CIS: Attagene CIS-FACTORIAL HepG2 Assay for human SRY-box transcription factor (SOX) (AID 2282960); settings: HepG2 Attagene cis-factorial SOX reporter, mRNA; actives raise or lower the signal
# Procedure, shortened: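 Cells were transfected with reporter constructs under cis-regulatory promoters, then exposed to chemicals for 24 h. Reporter transcripts were quantified by fluorescence after RT-PCR and capillary electrophoresis; activity was fitted in both directions against DMSO.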
# [6] = target: Transcription factor Sp1 (Homo sapiens) (UniProt P08047); assay: ATG_Sp1_CIS: Attagene CIS-FACTORIAL HepG2 Assay for human Specificity Protein 1 (Sp1) (AID 2282961); settings: HepG2 Sp1 cis-reporter transcription, actives raise or lower the signal
# Procedure, shortened: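 Measures mRNA induction of an Sp1-linked reporter in HepG2 cells 24 h post-dosing. Multiplexed reporters read by RT-PCR and capillary electrophoresis; DMSO serves as negative control and baseline.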
# [7] = ATG_SREBP_CIS: Attagene CIS-FACTORIAL HepG2 Assay for human Sterol Regulatory Element Binding (SREBP) (AID 2282962); settings: HepG2 Attagene cis-factorial SREBP reporter, mRNA; actives raise or lower the signal
# Procedure, shortened: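 mRNA induction of transfected cis-promoter reporters in HepG2 cells, 24 h post-dose. Detection: RT-PCR with 6-FAM-labelled products, HpaI digest, capillary electrophoresis. DMSO served as negative control and baseline.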
# [8] = target: Signal transducer and activator of transcription 3 (Homo sapiens) (UniProt P40763); assay: ATG_STAT3_CIS: Attagene CIS-FACTORIAL HepG2 Assay for human Signal Transducer and Activator of Transcription 3 (STAT3) (AID 2282963); settings: HepG2, Attagene cis-factorial STAT3 reporter transcription; actives raise or lower the signal
# Procedure, shortened: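 Values derive from bidirectional fits relative to DMSO of reporter mRNA levels, measured by RT-PCR with capillary electrophoresis, in HepG2 cells carrying transiently transfected cis-regulated reporter units and exposed 24 h.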
# [9] = ATG_TA_CIS: Attagene CIS-FACTORIAL HepG2 Assay for human TA Basal Promoter (AID 2282964); settings: HepG2 Attagene CIS-factorial TA basal promoter reporter; actives raise or lower the signal
# Procedure, shortened: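 HepG2 cells transiently transfected with multiplexed cis-promoter reporter units, dosed 24 h. Reporter mRNA measured by RT-PCR, 6-FAM labelling, HpaI digestion and capillary electrophoresis; bidirectional fit versus DMSO baseline, serving as background control.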
# [10] = ATG_TCF_b_cat_CIS: Attagene CIS-FACTORIAL HepG2 Assay for human T-Cell-Factor with beta-catenin (TCF/b-cat) (AID 2282965); settings: HepG2 TCF/beta-catenin cis-reporter transcription, actives raise or lower the signal
# Procedure, shortened: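 HepG2, transient MRTU transfection, cis-element-driven reporters (endogenous TFs). 24 h compound exposure. Readout: reporter mRNA by RT-PCR + 6-FAM primer extension, HpaI digest, capillary electrophoresis. Gain/loss fit vs DMSO baseline.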
# [11] = ATG_TAL_CIS: Attagene CIS-FACTORIAL HepG2 Assay for human TAL Basal Promoter (AID 2282966); settings: HepG2 Attagene cis-factorial TAL promoter reporter; actives raise or lower the signal;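 further: background control endpoint measuring basal TAL promoter reporter mRNA not a specific factor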
# Procedure, shortened: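 HepG2 cells were transiently transfected with promoter-driven multiplexed reporter units and dosed for 24 h. Reporter mRNA was measured by RT-PCR with capillary electrophoresis fluorescence; bidirectional fits used DMSO as baseline, serving as a background control.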
# [12] = ATG_TGFb_CIS: Attagene CIS-FACTORIAL HepG2 Assay for human Transforming Growth Factor (TGF) (AID 2282967); settings: HepG2 Attagene CIS TGFb reporter, mRNA transcription; actives raise or lower the signal
# Procedure, shortened: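 HepG2 cells transiently transfected with cis-promoter-driven multiplexed reporter units; 24 h compound exposure. Reporter mRNA measured by RT-PCR, 6-FAM labeling, HpaI digestion and capillary electrophoresis; bidirectional fit versus DMSO baseline.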
# [13] = ATG_VDRE_CIS: Attagene CIS-FACTORIAL HepG2 Assay for human Vitamin D Receptor Element (VDRE) (AID 2282968); settings: HepG2 VDRE cis-reporter transcription, actives raise or lower the signal
# Procedure, shortened: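 Cell-based multiplexed reporter format in human liver HepG2 cells, 24 h post-dose. Fluorescence from capillary electrophoresis of reporter cDNA gives the signal, with DMSO as negative control and baseline.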
# [14] = target: Nuclear receptor subfamily 1 group I member 3 (Homo sapiens) (UniProt Q14994); assay: ATG_CAR_TRANS: Attagene TRANS-FACTORIAL HepG2 Assay for human Constitutive Androstane Receptor (CAR) (AID 2282969; active means hit-call score of the fitted dose curve at least 0.9, where 1 is the maximum;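 further: activators raise reporter mRNA above DMSO so AC50 marks induction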); settings: HepG2 Attagene TRANS-FACTORIAL CAR reporter
# Procedure, shortened: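 HepG2 cells transiently transfected with GAL4-UAS reporter units; TRANS format reads activity of exogenous chimeric NR-Gal4 protein. After 24 h dosing, reporter mRNA quantified by RT-PCR, 6-FAM labelling and capillary electrophoresis; gain of signal fitted against DMSO.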
# [15] = target: X-box-binding protein 1 (Homo sapiens) (UniProt P17861); assay: ATG_Xbp1_CIS: Attagene CIS-FACTORIAL HepG2 Assay for human X-box Binding Protein 1 (XBP1) (AID 2282972); settings: HepG2 XBP1 cis-element reporter, Attagene multiplex; actives raise or lower the signal
# Procedure, shortened: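 Fluorescence-labelled cDNA fragments from reporter transcripts, separated by capillary electrophoresis, give the signal. Source: HepG2 cells transfected with promoter-driven reporter units, harvested 24 h post-dose. DMSO served as reference for bidirectional curve fitting.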
# [16] = ATG_M_19_TRANS: Attagene TRANS-FACTORIAL HepG2 Assay for M19 Transcription Factor (Internal Marker) (AID 2282974; active means hit-call score of the fitted dose curve at least 0.9, where 1 is the maximum); settings: HepG2 Attagene TRANS-FACTORIAL M19 internal marker reporter
# Procedure, shortened: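 After transfection of HepG2 with GAL4-UAS-driven reporter constructs, cells are dosed for 24 h. Total RNA is reverse-transcribed, reporter sequences PCR-amplified and labelled, then HpaI-digested and sized by capillary electrophoresis.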
# [17] = ATG_GAL4_TRANS: Attagene TRANS-FACTORIAL HepG2 Assay for GAL4 (Internal Marker) (AID 2282976; active means hit-call score of the fitted dose curve at least 0.9, where 1 is the maximum); settings: HepG2 Attagene TRANS GAL4 internal marker reporter
# Procedure, shortened: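 HepG2 cells transiently transfected with multiplexed GAL4-UAS reporter constructs were dosed for 24 h. Reporter mRNA was measured by RT-PCR, 6-FAM primer extension, HpaI digestion and capillary electrophoresis, and gain of signal was fitted relative to DMSO.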
# [18] = target: Steroid hormone receptor ERR1 (Homo sapiens) (UniProt P11474); assay: ATG_ERRa_TRANS: Attagene TRANS-FACTORIAL HepG2 Assay for human Estrogen-Related Receptor alpha (ERRa) (AID 2282971; active means hit-call score of the fitted dose curve at least 0.9, where 1 is the maximum); settings: HepG2 Attagene TRANS reporter, ERRa transactivation
# Procedure, shortened: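 HepG2 cells transiently transfected with multiplexed GAL4-UAS reporter units reading chimeric ERRa-Gal4 activity; 24 h compound exposure. Reporter mRNA measured by RT-PCR, 6-FAM labelling, HpaI digest and capillary electrophoresis; gain of signal fitted versus DMSO baseline.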
# [19] = target: Estrogen-related receptor gamma (Homo sapiens) (UniProt P62508); assay: ATG_ERRg_TRANS: Attagene TRANS-FACTORIAL HepG2 Assay for human Estrogen-Related Receptor gamma (ERRg) (AID 2282977; active means hit-call score of the fitted dose curve at least 0.9, where 1 is the maximum;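 further: hits increase reporter signal over DMSO so potencies reflect activators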); settings: HepG2 Attagene TRANS reporter, ERRg transactivation
# Procedure, shortened: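 Transient HepG2 transfectants, 24 h compound exposure, GAL4-UAS reporter mRNA by RT-PCR/6-FAM labelling/capillary electrophoresis; positive direction vs DMSO.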
# Sequence of Transcription factor Sp1 (Homo sapiens) (P08047 whole entry, looked up): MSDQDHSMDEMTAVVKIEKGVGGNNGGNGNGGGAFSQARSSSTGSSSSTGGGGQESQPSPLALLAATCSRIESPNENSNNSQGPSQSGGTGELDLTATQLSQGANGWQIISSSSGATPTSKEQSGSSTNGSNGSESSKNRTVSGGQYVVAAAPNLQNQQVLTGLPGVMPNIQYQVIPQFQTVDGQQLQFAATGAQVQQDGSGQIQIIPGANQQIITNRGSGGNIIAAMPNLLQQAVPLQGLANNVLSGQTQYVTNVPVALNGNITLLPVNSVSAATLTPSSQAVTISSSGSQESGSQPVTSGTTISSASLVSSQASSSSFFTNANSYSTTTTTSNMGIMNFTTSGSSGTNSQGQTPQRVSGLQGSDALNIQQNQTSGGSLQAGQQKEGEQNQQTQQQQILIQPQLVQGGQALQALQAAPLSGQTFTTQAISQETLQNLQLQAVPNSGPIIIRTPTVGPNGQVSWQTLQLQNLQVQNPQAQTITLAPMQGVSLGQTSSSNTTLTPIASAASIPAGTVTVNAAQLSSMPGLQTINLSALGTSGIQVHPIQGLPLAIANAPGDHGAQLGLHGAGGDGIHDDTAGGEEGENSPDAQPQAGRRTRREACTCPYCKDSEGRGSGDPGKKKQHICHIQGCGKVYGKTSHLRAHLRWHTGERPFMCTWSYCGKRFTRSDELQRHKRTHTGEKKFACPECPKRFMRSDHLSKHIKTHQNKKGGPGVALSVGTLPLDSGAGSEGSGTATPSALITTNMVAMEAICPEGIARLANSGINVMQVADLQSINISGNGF
# Sequence of Signal transducer and activator of transcription 3 (Homo sapiens) (P40763 whole entry, looked up): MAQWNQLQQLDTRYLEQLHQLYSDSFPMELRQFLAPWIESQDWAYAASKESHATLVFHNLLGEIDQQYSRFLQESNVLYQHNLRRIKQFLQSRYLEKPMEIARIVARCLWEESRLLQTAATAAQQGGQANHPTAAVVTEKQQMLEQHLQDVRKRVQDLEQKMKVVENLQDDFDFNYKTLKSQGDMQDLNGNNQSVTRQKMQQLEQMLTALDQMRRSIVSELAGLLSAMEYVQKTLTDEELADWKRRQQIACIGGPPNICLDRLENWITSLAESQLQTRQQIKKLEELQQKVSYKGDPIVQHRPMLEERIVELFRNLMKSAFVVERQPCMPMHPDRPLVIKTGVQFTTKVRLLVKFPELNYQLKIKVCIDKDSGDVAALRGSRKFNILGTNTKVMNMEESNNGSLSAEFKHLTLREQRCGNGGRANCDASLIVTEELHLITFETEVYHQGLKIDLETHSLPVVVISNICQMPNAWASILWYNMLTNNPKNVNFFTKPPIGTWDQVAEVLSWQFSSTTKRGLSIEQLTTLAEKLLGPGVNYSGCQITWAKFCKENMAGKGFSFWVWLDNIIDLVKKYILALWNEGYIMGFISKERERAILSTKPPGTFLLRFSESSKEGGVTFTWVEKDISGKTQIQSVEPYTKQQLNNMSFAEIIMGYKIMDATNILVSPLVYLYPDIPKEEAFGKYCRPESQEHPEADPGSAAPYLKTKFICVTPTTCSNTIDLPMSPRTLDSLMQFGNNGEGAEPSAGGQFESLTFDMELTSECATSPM
# Sequence of Nuclear receptor subfamily 1 group I member 3 (Homo sapiens) (Q14994 whole entry, looked up, the tested form may be a part): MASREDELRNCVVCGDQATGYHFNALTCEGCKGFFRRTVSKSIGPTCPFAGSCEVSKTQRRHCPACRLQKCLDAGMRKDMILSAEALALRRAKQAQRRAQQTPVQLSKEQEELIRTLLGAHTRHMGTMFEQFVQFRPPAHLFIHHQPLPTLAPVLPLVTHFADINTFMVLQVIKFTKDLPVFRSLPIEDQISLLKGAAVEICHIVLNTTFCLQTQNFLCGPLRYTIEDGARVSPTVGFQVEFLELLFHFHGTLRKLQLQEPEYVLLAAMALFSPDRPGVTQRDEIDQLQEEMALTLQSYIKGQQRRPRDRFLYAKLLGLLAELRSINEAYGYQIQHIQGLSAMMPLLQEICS
# Sequence of X-box-binding protein 1 (Homo sapiens) (P17861 whole entry, looked up, the tested form may be a part): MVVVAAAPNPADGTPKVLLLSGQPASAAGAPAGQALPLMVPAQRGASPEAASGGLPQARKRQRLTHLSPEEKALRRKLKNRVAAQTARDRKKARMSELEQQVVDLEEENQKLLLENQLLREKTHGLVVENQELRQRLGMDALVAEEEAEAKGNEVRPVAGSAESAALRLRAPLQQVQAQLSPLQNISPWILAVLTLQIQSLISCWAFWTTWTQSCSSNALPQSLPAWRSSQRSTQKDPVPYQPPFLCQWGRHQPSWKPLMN
# Sequence of Paired box protein Pax-6 (Homo sapiens) (P26367 whole entry, looked up): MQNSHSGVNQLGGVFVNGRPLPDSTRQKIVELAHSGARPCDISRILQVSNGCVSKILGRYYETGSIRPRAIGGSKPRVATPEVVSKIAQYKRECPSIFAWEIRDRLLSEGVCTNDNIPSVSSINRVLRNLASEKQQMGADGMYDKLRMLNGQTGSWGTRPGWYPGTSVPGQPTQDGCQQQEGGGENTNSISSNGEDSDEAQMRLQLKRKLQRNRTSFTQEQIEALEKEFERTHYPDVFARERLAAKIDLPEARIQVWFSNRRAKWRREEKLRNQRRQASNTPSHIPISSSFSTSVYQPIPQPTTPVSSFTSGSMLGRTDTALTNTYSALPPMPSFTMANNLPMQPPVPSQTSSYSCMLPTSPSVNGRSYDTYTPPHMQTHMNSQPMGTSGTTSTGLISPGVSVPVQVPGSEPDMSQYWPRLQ
# Sequence of Steroid hormone receptor ERR1 (Homo sapiens) (P11474 whole entry, looked up, the tested form may be a part): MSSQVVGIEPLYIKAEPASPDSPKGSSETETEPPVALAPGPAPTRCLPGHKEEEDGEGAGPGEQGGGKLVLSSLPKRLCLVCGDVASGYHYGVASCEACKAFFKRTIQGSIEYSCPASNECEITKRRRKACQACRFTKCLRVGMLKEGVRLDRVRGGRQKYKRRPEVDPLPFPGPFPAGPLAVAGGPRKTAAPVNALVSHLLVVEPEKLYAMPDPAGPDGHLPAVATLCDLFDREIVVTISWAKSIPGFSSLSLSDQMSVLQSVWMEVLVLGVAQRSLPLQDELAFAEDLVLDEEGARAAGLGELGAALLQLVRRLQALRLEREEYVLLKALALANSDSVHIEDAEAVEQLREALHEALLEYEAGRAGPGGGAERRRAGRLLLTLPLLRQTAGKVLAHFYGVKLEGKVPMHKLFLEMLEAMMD
# Sequence of Estrogen-related receptor gamma (Homo sapiens) (P62508 whole entry, looked up, the tested form may be a part): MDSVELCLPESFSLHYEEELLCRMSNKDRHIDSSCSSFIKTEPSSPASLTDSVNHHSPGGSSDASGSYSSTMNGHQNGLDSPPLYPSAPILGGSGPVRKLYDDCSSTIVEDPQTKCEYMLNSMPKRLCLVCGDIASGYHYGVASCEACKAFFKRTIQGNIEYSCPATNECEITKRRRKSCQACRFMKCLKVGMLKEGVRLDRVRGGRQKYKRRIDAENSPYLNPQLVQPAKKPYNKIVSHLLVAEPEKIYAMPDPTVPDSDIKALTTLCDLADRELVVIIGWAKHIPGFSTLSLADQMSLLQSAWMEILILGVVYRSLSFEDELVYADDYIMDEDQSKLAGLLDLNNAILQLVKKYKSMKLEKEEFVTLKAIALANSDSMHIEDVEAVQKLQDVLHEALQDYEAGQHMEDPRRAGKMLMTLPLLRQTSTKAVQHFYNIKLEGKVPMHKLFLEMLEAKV
compound,measurement,setting,value
CN(C)C(=S)SC(=S)N(C)C,outcome,[1],inactive
same,AC50,[2],73.8 µM (active)
same,AC50,[3],46.2 µM (active)
same,outcome,[4],inactive
same,outcome,[5],inactive
same,outcome,[6],inactive
same,outcome,[7],inactive
same,outcome,[8],inactive
same,outcome,[9],inactive
same,outcome,[10],inactive
same,outcome,[11],inactive
same,outcome,[12],inactive
same,outcome,[13],inactive
same,outcome,[14],inactive
same,outcome,[15],inactive
same,outcome,[16],inactive
C=C(CC(=O)O)C(=O)O,outcome,[1],inactive
same,outcome,[2],inactive
same,outcome,[3],inactive
same,outcome,[4],inactive
same,outcome,[5],inactive
same,outcome,[6],inactive
same,outcome,[7],inactive
same,outcome,[8],inactive
same,outcome,[9],inactive
same,outcome,[10],inactive
same,outcome,[11],inactive
same,outcome,[12],inactive
same,outcome,[13],inactive
same,outcome,[15],inactive
same,outcome,[17],inactive
CC(C)(C)OC(=O)c1ccc(O)cc1,outcome,[1],inactive
same,outcome,[2],inactive
same,AC50,[3],87.7 µM (active)
same,AC50,[4],72.5 µM (active)
same,outcome,[5],inactive
same,outcome,[6],inactive
same,outcome,[7],inactive
same,outcome,[8],inactive
same,outcome,[9],inactive
same,outcome,[10],inactive
same,outcome,[11],inactive
same,outcome,[12],inactive
same,AC50,[13],45.4 µM (active)
same,AC50,[15],70.3 µM (active)
CCCCCCCCCCCCCCN(CCO)CCO,outcome,[1],inactive
same,AC50,[2],2.92 µM (active)
same,outcome,[3],inactive
same,outcome,[4],inactive
same,outcome,[5],inactive
same,AC50,[6],11.1 µM (active)
same,AC50,[7],7.35 µM (active)
same,outcome,[8],inactive
same,outcome,[9],inactive
same,outcome,[10],inactive
same,outcome,[11],inactive
same,outcome,[12],inactive
same,outcome,[13],inactive
same,outcome,[14],inactive
same,outcome,[15],inactive
CC1(C)CCC[C@]2(C)[C@H]3CCO[C@]3(C)CC[C@@H]12,outcome,[1],inactive
same,AC50,[2],7.46 µM (active)
same,outcome,[3],inactive
same,AC50,[4],100 µM (active)
same,outcome,[5],inactive
same,outcome,[6],inactive
same,AC50,[7],145 µM (active)
same,outcome,[8],inactive
same,outcome,[9],inactive
same,outcome,[10],inactive
same,outcome,[11],inactive
same,outcome,[12],inactive
same,outcome,[13],inactive
same,outcome,[14],inactive
same,outcome,[17],inactive
Cc1ncc([N+](=O)[O-])n1CCO,outcome,[1],inactive
same,outcome,[2],inactive
same,outcome,[3],inactive
same,outcome,[4],inactive
same,outcome,[5],inactive
same,outcome,[6],inactive
same,outcome,[7],inactive
same,outcome,[8],inactive
same,outcome,[9],inactive
same,outcome,[10],inactive
same,outcome,[11],inactive
same,outcome,[12],inactive
same,outcome,[14],inactive
same,outcome,[18],inactive
same,outcome,[15],inactive
same,outcome,[17],inactive
same,outcome,[19],inactive
CCCCCCOC(=O)C(C)C,outcome,[1],inactive
same,outcome,[2],inactive
same,outcome,[3],inactive
same,outcome,[4],inactive
same,outcome,[5],inactive
same,outcome,[6],inactive
same,outcome,[7],inactive
same,outcome,[8],inactive
same,outcome,[9],inactive
same,outcome,[10],inactive
same,outcome,[11],inactive
same,outcome,[12],inactive
same,outcome,[13],inactive
same,outcome,[18],inactive
same,outcome,[19],inactive
CC(C)=CCCC(C)CCOC=O (configuration not stated),outcome,[1],inactive
same,AC50,[2],100 µM (active)
same,outcome,[3],inactive
same,outcome,[4],inactive
same,outcome,[5],inactive
same,outcome,[6],inactive
same,outcome,[7],inactive
same,outcome,[8],inactive
same,outcome,[9],inactive
same,outcome,[10],inactive
same,outcome,[11],inactive
same,outcome,[12],inactive
same,outcome,[13],inactive
same,outcome,[14],inactive
same,outcome,[15],inactive
CCc1cc(C(C)(C)C)c(O)c(C(C)(C)C)c1,outcome,[1],inactive
same,AC50,[2],8.94 µM (active)
same,outcome,[3],inactive
same,outcome,[4],inactive
same,outcome,[5],inactive
same,AC50,[6],33.4 µM (active)
same,AC50,[7],59.9 µM (active)
same,outcome,[8],inactive
same,outcome,[9],inactive
same,outcome,[10],inactive
same,outcome,[11],inactive
same,outcome,[12],inactive
same,outcome,[13],inactive
same,outcome,[15],inactive
same,outcome,[16],inactive
